In the library only some 2.2% were active in any assay of this set; here they are far more common.
PolyA inh: blocks polyadenylation in yeast reporter cells; 0.02% of 300,000 active; activity score, % at 12 µM; S. cerevisiae SKY197-pL101 polyadenylation reporter, beta-gal luminescence; efflux-impaired pdr1/pdr3 knockout yeast; score 100 = 6 SD above DMSO; AID 1875;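 active means lowest replicate activity score at least 50, where 100 means six control SD above control mean; inconclusive means lowest score under 50 but half or more replicates reach 50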;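 further: yeast exposed to compound for 9 h at 30 °C; higher score means more reporter readthrough which indicates perturbed polyadenylation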
NALP1 yeast inh: blocks the NALP1 inflammasome reconstituted in yeast. inhibition, % at 10 µM. 0.61% of 280,000 active. S. cerevisiae NALP1/ASC/caspase-1 growth, X-gal OD620, 72 h. AID 2071; in the data active means inhibition mostly above about 24%, no sharp cut-off; inactive means mostly below about 32%
NLRP3 yeast inh: blocks the NALP3 inflammasome reconstituted in yeast; 0.39% of 330,000 active; inhibition, % at 10 µM; AID 2825; Yeast reconstituted NLRP3/ASC/caspase-1, beta-gal luminescence, 24 h;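 active means inhibition of 50% or more; inactive means inhibition below 50%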
ZTA DNA inh: blocks Epstein-Barr virus ZTA, an EBNA-1 counter-screen. P03206. ZTA-DNA binding, fluorescence polarization. inhibition, % at 11 µM. 0.15% of 320,000 active; in the data active means inhibition above about 33%
Target sequence (P03206 whole entry, looked up): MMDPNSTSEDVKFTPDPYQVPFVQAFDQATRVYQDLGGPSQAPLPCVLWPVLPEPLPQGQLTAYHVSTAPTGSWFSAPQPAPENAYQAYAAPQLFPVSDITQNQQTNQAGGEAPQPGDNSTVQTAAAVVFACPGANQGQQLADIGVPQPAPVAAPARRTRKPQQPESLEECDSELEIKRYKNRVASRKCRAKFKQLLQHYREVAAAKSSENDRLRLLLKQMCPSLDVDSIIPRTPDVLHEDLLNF
EBNA-1 inhibitor: blocks EBNA-1 binding to DNA; 0.34% of 300,000 active; EBNA-1 DNA binding, fluorescence polarization; AID 1950; inhibition, % at 14.8 µM; in the data active means inhibition above about 28%
dFosB activator: mouse delta FosB homodimer activation; AID 493131; 0.99% of 340,000 active; purified delta FosB, TAMRA-CDK5 oligo fluorescence polarization; percent of positive-control signal above neutral wells; activation, % at 25 µM;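 active means mean activation above about 17%, with every replicate also reaching it, limit read from the data, passing the limit was not always enough; inconclusive means only one of the two conditions met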
Target sequence (P13346 whole entry, looked up): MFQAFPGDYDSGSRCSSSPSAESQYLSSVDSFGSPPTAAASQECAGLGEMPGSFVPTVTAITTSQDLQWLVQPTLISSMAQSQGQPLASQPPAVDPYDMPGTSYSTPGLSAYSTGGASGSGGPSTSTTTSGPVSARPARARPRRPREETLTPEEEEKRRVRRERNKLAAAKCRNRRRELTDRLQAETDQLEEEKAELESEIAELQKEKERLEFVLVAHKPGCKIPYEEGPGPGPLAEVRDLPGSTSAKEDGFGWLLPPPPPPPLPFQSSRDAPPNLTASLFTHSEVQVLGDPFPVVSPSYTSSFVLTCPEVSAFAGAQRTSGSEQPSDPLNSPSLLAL
EBNA-1 confirm: EBNA-1 (EBV) inhibition, confirmation; shares compounds with EBNA-1 inhibitor; Recombinant EBNA-1 DBD, Cy5-DNA fluorescence polarization; inhibition, % at 14.8 µM; 35% of 830 active; AID 2292;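 active means mean inhibition across replicates above a set limit taken from the earlier primary screen, cut at about 28% in these data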
ZTA counter trip: blocks Epstein-Barr virus ZTA in triplicate, EBNA-1 counter-screen. inhibition, % at 11.1 µM. shares compounds with EBNA-1 inhibitor. 830 tested, under 10 active. Zta-ZRE DNA binding, Cy5 fluorescence polarization. AID 2328;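 active means mean inhibition over triplicates above a set limit taken from the primary EBNA-1 screen, cut at about 37% in these data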;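 further: purified full length Zta protein with Cy5 labeled ZRE DNA probe; inhibitors lower polarization by freeing the labeled DNA probe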
Of the large screens only hits and unclear results are named; the others gave an inactive call (follow-up assays come after a bar, where shown).

CC1CCN(S(=O)(=O)c2ccc(-c3nnc(SCc4cccnc4)o3)cc2)CC1	EBNA-1 inhibitor 44 | EBNA-1 confirm inactive | ZTA counter trip inactive
Cc1cc(/C=C2\SC(=S)N(C)C2=O)c(C)n1-c1ccccc1O	EBNA-1 inhibitor 35 (no result: NALP1 yeast inh) | EBNA-1 confirm 43 | ZTA counter trip inactive
COc1cccc(-n2nnc3c(=O)n(Cc4ccc(Br)cc4)cnc32)c1	EBNA-1 inhibitor 35 | EBNA-1 confirm inactive | ZTA counter trip inactive
Cc1ccc(/C=N\NC(=O)c2cc(OCC(F)(F)F)ccc2OCC(F)(F)F)cc1	none
CCCCn1c(N)c(N(CCC(C)C)C(=O)c2cc(-c3ccco3)nc3ccccc23)c(=O)[nH]c1=O	EBNA-1 inhibitor 51 | EBNA-1 confirm inactive | ZTA counter trip inactive
O=c1c2ccccc2nc(SCc2nc3ccccc3s2)n1Cc1ccco1	EBNA-1 inhibitor 49 | EBNA-1 confirm inactive | ZTA counter trip inactive
Cc1oc(-c2cc(F)cc(F)c2)nc1CN1CCN(C(=O)c2ccco2)CC1	none
O=C(CSc1cn[nH]n1)Nc1ccccc1C(=O)O	none
Cc1ccc(-c2csc3ncnc(SCC(=O)Nc4nnc(C)s4)c23)cc1	EBNA-1 inhibitor 38 | EBNA-1 confirm inactive | ZTA counter trip inactive
COC(=O)c1cccc(NC(=O)Nc2ccc(Cl)cc2)c1	none
Cc1ccc(C(=O)N2CCN(c3cccc(C)c3C)CC2)cc1S(=O)(=O)N1CCOCC1	none (no result: PolyA inh, NALP1 yeast inh, EBNA-1 inhibitor)
Cc1ccc(-n2nc3c(=O)n(CC(=O)NCc4ccccn4)nc(C)c3c2C)cc1	none
CCOc1ccc(-n2nnc3c(=O)n(CC(=O)c4ccccc4)cnc32)cc1	EBNA-1 inhibitor 30 (no result: NALP1 yeast inh) | EBNA-1 confirm inactive | ZTA counter trip inactive
S=C(NCc1ccco1)Nc1ccc(Cl)cc1	EBNA-1 inhibitor 31 | EBNA-1 confirm inactive | ZTA counter trip inactive
Nc1nonc1-n1nnc(C(=O)N/N=C/c2ccccc2Cl)c1CSc1ccccc1	none (no result: NALP1 yeast inh, dFosB activator)
O=C(c1ccc(S(=O)(=O)N2CCCCCC2)cc1)N1CCC(CN2C(=O)c3cccc4cccc(c34)C2=O)CC1	EBNA-1 inhibitor 30 | EBNA-1 confirm inactive | ZTA counter trip inactive
CCOc1ccc(/C=N/NC(=O)C(=O)NCc2ccco2)cc1	EBNA-1 inhibitor 34 | EBNA-1 confirm inactive | ZTA counter trip inactive
COc1ccc(Cn2c(C)c(C)c(C#N)c2NC(=O)Nc2ccccc2)cc1	none
COc1cc(NC(=O)c2cccnc2Sc2ccc(C)c(C)c2)cc(OC)c1OC	none
O=C(Cc1csc(-c2ccccc2)n1)Nc1ccc(C(F)(F)F)cc1	none
Nc1nonc1-n1nnc(C(=O)N/N=C/C=C/c2ccccc2)c1CSC1=NCCS1	none (no result: dFosB activator)
Cc1ccc(S(=O)(=O)/N=C(\N)Nc2nc(C)c3cc(C)c(C)cc3n2)cc1	EBNA-1 inhibitor 38, dFosB activator inconclusive | EBNA-1 confirm inactive | ZTA counter trip inactive
O=Cc1ccc(OCc2cn(CC(=O)c3ccc(O)cc3)nn2)cc1	none (no result: PolyA inh, NALP1 yeast inh, NLRP3 yeast inh, ZTA DNA inh, EBNA-1 inhibitor)
O=C(NCCCCCCNC(=O)c1ccc(Br)s1)c1ccc(Br)s1	EBNA-1 inhibitor 53 | EBNA-1 confirm inactive | ZTA counter trip inactive
CC(OCc1ccccc1)C(NC(=O)OC(C)(C)C)C(=O)NCC1CCCO1 (centres undefined)	EBNA-1 inhibitor 46 | EBNA-1 confirm inactive | ZTA counter trip inactive
O=C(NCC(c1ccccc1)N1CCCC1)C1CCN(C(=O)Nc2ccccc2)CC1 (centres undefined)	none (no result: PolyA inh, NALP1 yeast inh, ZTA DNA inh, EBNA-1 inhibitor)
CC(C)(c1ccc(O)c([N+](=O)[O-])c1)c1ccc(O)c([N+](=O)[O-])c1	none (no result: PolyA inh, NALP1 yeast inh, NLRP3 yeast inh, ZTA DNA inh, EBNA-1 inhibitor)
CCOC(=O)c1ccc(CNC(=O)CSc2nc(NC(=O)c3ccccc3)c3c(C)c(C)oc3n2)cc1	EBNA-1 inhibitor 40 | EBNA-1 confirm inactive | ZTA counter trip inactive
COc1ccc(C(=O)Nc2nnc(-c3ccco3)s2)cc1	none
CC1CC(C)CN(C(=O)c2cccc(S(=O)(=O)Nc3cc(C(F)(F)F)ccc3Cl)c2)C1 (centres undefined)	EBNA-1 inhibitor 30 | EBNA-1 confirm inactive | ZTA counter trip inactive
CCCC(=O)NNC(=O)c1c(O)c2ccccc2[nH]c1=O	none
COc1ccc(C(=O)c2c3ccc(C(F)(F)F)cc3[n+]([O-])n2CCCN)cc1	none (no result: NALP1 yeast inh)
Cc1cc(C)cc(NC(=O)Cn2c(-c3ccccc3Cl)nc3ccccc32)c1	EBNA-1 inhibitor 60, dFosB activator inconclusive | EBNA-1 confirm inactive | ZTA counter trip inactive
Cc1ccc(/C(N)=N/OC(=O)c2ccc3ccccc3c2)cc1	EBNA-1 inhibitor 31 | EBNA-1 confirm 42 | ZTA counter trip inactive
Cn1c(SCc2ccc(Br)cc2)nc2ccccc2c1=O	none
C=CCNC(=S)NNC(=O)c1ccccc1	EBNA-1 inhibitor 77 (no result: NALP1 yeast inh) | EBNA-1 confirm inactive | ZTA counter trip inactive
Cc1cccc(C)c1NC(=O)C(NC(=O)CN1C(=O)c2ccccc2C1=O)c1ccccc1 (centres undefined)	EBNA-1 inhibitor 29 | EBNA-1 confirm inactive | ZTA counter trip inactive
Nc1nonc1-n1nnc(C(=O)N/N=C/c2ccc(F)cc2)c1-c1ccc2c(c1)OCO2	none
CCN(C(=O)COC(=O)/C(=C/c1ccccc1)NC(C)=O)c1c(N)n(Cc2ccccc2)c(=O)[nH]c1=O	none (no result: PolyA inh, NALP1 yeast inh, NLRP3 yeast inh, ZTA DNA inh, EBNA-1 inhibitor)
CCc1nnc(NC(=O)CSc2nc3cc4c(cc3cc2C)OCCO4)s1	EBNA-1 inhibitor 102, dFosB activator inconclusive | EBNA-1 confirm 98 | ZTA counter trip inactive
Cc1ccccc1C(=O)Nc1cccc(C(=O)N/N=C/c2ccc3c(c2)OCO3)c1	none
O=C(CCN1C(=O)/C(=C\c2ccccc2)SC1=S)Nc1ccc(C(=O)O)cc1	none
O=C(CSc1nnc(-c2ccc(O)cc2)o1)Nc1ccc2c(c1)OCCO2	EBNA-1 inhibitor 34 | EBNA-1 confirm inactive | ZTA counter trip inactive
Cc1ccccc1CN1CCNC(=O)C1CC(=O)NC1CCCCCCC1 (centres undefined)	none
CC(=O)c1cc(C)ccc1OC(=O)c1cccc2nc(C)oc12	EBNA-1 inhibitor 81 | EBNA-1 confirm inactive | ZTA counter trip inactive
O=C(COc1ccccc1)N=C1SC2CS(=O)(=O)CC2N1Cc1ccccc1 (centres undefined)	EBNA-1 inhibitor active | EBNA-1 confirm inactive | ZTA counter trip inactive
CCC(=O)c1ccc(SC(=O)N(C)C)cc1O	none
Cc1ccc(S(=O)(=O)N(C)C)cc1NC(=O)COC(=O)CCCOc1ccccc1	EBNA-1 inhibitor 72 | EBNA-1 confirm inactive | ZTA counter trip inactive
COC(=O)C1=C(N)N(c2ccccc2C(F)(F)F)C2=C(C(=O)CCC2)C1c1ccc2c(c1)OCO2 (centres undefined)	EBNA-1 inhibitor 31 | EBNA-1 confirm inactive | ZTA counter trip inactive
C/C(=N\Nc1nc2ccccc2[nH]1)c1ccc2c(c1)OCCO2	none
Cc1oc2cc(OC(C)C(=O)O)ccc2c(=O)c1Oc1ccccc1 (centres undefined)	none
COc1ccccc1CNC(=O)CCNS(=O)(=O)c1cccc2nonc12	none

Source: PubChem BioAssay (several laboratories)
